These results are taken from PubChem BioAssay AID1347075 (National Center for Advancing Translational Sciences (NCATS), 2019).

Each structure is given as a SMILES string. Hit rate of the full screen: of about 400,000 compounds, about 5,500 (1.4%) were called active. Another 9% or so got no clear call; they are omitted. The entries come from a sample that favours actives as a whole. Values without a mark were called inactive. Calls come from the whole dose curve; as a rule, active = well fitted cell-killing curve with a large enough effect; inconclusive = small, poorly fitted or top-dose-only effect, or effect the other way; inactive = flat fitted curve, though single readings scatter.
% is set by controls: 0 for no effect and ±100 for the full control effect; potency is the fitted concentration of half-maximal effect.

This assay is described as follows: qHTS assay for MDR1-selective chemotherapeutics: Primary screen using the parental adenocarcinoma cell KB-3-1. Note: nearly all actives have a fitted effect of over 60% in size. The following applies: KB-3-1 viability, CellTiter-Glo ATP luminescence, 72 h; series mostly up to 46.1 µM; activity change, negative = cytotoxic: at the top concentration. The source says: A prime difficulty in effectively treating cancer is the development of cellular resistance to multiple structurally unrelated anticancer drugs, a phenomenon known as multidrug resistance (MDR). […] Numerous strategies to overcome P-gp-mediated MDR have been explored, including the design of drugs that evade recognition and efflux, and development of inhibitors to block efflux and restore drug accumulation. […] An alternative approach is to exploit resistance by identifying drugs that target MDR cells over the non-resistant parental cells from which they were selected. […] The development of MDR1-selective agents represents a new strategy for resolving multidrug resistance, as it remains a long-standing clinical challenge for cancer chemotherapy.
Our goal is to identify compounds that selectively kill P-gp-expressing MDR cells. We will identify MDR1-selective compounds by comparing toxicity of compounds in the screening library against parental, drug-naive (KB-3-1) adenocarcinoma cells as well as their drug-selected MDR sub-line (KB-V1). The differential toxicity of compounds against these two cell lines will be used to identify MDR1-selective compounds, whose cytotoxicity is potentiated, rather than diminished, by P-gp expression. This assay will be utilized to conduct a quantitative high-throughput screen (qHTS) in collaboration with the NIH Chemical Genomics Center to identify selective agents, and probe hits arising from the screen will be validated using secondary assays and characterized through a well-established follow-up research program. This screen was run against the entire NCGC library collection of about 400,000 compounds.
NIH Molecular Libraries Probe Production Network [MLPCN]
NIH Chemical Genomics Center [NCGC]
PI: Michael Gottesman PhD, National Cancer Institute, NIH
Briefly, 5 microL of media containing either KB-3-1 cells (columns 1-2, 4-48) are dispensed into Greiner white, treated solid-bottom 1536-well assay plates (media-only control is added to column 3). Compounds are then transferred via Kalypsys pin tool equipped with 1536-pin array (10 nL slotted pins, V&P Scientific, San Diego, CA). Following addition of compound, the plates are incubated at 37 degrees C for 72 hours. CellTiter-Glo (2.5 µL/well) is then added, and the plates are read in a ViewLux reader (Perkin-Elmer, clear luminescence filter, 1 second exposure, 1x binning) following a 10 minute incubation. All cells are dispensed in DMEM phenol-red free media containing 10% FBS.
Library plates were screened starting from the lowest and proceeding to the highest concentration. Vehicle-only plates, with DMSO being pin-transferred to columns 5-48, will be inserted uniformly at the beginning and the end of each library in order to monitor and record any shifts in the background, which can be affected by reagent dispensers or loss in enzyme activity over time. Screening data will be corrected, normalized, and concentration-effect relationships will be derived by using publicly-available NCGC, NCATS curve fitting algorithms (http://ncgc.nih.gov/pub/openhts).
As to `CCOC(=O)C(Cc1ccccc1)NC(=O)CCc1c(C)nc2c(c(C)nn2-c2ccc(C)c(C)c2)c1C` (stereo not drawn), the “activity change, negative = cytotoxic” value is 6.17%.

For `CC(C)OC(=O)CN1C(=O)C(=O)c2ccccc21`, the Potency was 18.4 µM (active).

With `Cc1c2cnn(CC(=O)NCc3ccccn3)c(=O)c2c(C)n1Cc1ccc(Cl)cc1`, the “activity change, negative = cytotoxic” value is 9.63%.

Regarding `CCc1ccc(NC(=O)Cn2c(=O)n(CCC(=O)NCc3ccc4c(c3)OCO4)c(=O)c3ccccc32)cc1`, the “activity change, negative = cytotoxic” value was -7.33%.

Consider `Cc1ccc(Nc2nc(-c3ccc(O)cc3O)cs2)nc1`, for which the Potency was 20.6 µM (active).

Turning to `CC(C)C1C(=O)N(Cc2cn(CCC3OCCO3)nn2)CCS(=O)(=O)N1Cc1ccc(-c2ccccc2C(F)(F)F)cc1` (stereo not drawn), the Potency entry was “inactive”.

Turning to `COc1ccccc1NC(=O)c1cc(C2CC2)nc2c1c(C)nn2-c1ccc(C)cc1`, the “activity change, negative = cytotoxic” value was 4.13%.

On to `CCOc1ccc(-n2c(SCC(=O)Nc3cc(C(=O)O)ccc3Cl)nc3ccccc3c2=O)cc1`, for which the “activity change, negative = cytotoxic” value is -4.78%.

With `Cc1ccccc1CCNC(=O)C1CCN(c2nc3ccccc3nc2C(F)(F)F)CC1`, the “activity change, negative = cytotoxic” value was -10.5%.

On to `CCN(CC)CCNC(=O)c1ccc(NS(=O)(=O)c2ccc3c(c2)OCCO3)cc1`, for which the “activity change, negative = cytotoxic” value was 2.07%.

As to `CC(=O)c1cc(NC(=O)c2ccccc2)c(=O)oc1/C=C/N(C)C`, the “activity change, negative = cytotoxic” value was 15.8%.

For the molecule `COc1ccc(C)cc1NC(=O)CCS(=O)(=O)c1cccc2nonc12`, the Potency result was “inactive”.

Consider `CSc1oc(-c2cccs2)nc1S(=O)(=O)c1ccc(Br)cc1`, for which the “activity change, negative = cytotoxic” value was 0.965%.

On to `CC1CCN(S(=O)(=O)c2ccc3c(ccn3CCC(=O)NCc3ccc(N(C)C)cc3)c2)CC1`, for which the “activity change, negative = cytotoxic” value was 0.784%.

On to `Cc1cc(=O)oc2cc(OCC3CC(c4ccccc4Cl)=NO3)ccc12` (stereo not drawn), for which the Potency was 1.3 µM (active).

For `Cc1ccccc1CSCCNC(=O)C1CCN(S(=O)(=O)Cc2ccccc2)CC1`, the “activity change, negative = cytotoxic” value was 5.62%.

For `Cc1ccc(NC(=O)c2cc(S(=O)(=O)NCCC3=CCCCC3)ccc2F)cc1C`, the Potency is 16.4 µM (active).

Take `Cc1cc(-c2ccc(S(=O)(=O)N3CCN(c4cccc(C(F)(F)F)c4)CC3)s2)on1`: the “activity change, negative = cytotoxic” value is -7.84%.

With `CC(=O)c1cccc(-c2cnc3c(NC=O)cc(-c4ccccc4Oc4ccccc4)cn23)c1`, the “activity change, negative = cytotoxic” value was -2.94%.

As for `COc1ccc(C(=O)/C=C/Nc2ccccn2)cc1`, the “activity change, negative = cytotoxic” value is -7.94%.

On to `COc1cc(Cl)c(NC(=O)CC(C)S(=O)(=O)c2cc3c(cc2C)NC(=O)CO3)c(OC)c1` (stereo not drawn), for which the “activity change, negative = cytotoxic” value is -1.47%.

For the molecule `COc1cc(OC)c2c(-c3cccc(-c4cccc(N)c4)c3)cc(=O)oc2c1`, the Potency was 4.11 µM (active).

On to `CCN(CC)c1ccc(NC(=O)c2ccc(Cl)nc2)cc1`, for which the Potency is 5.17 µM (active).

As to `Cn1c(=O)c2c(nc(NCCc3ccccc3)n2Cc2ccccc2Br)n(C)c1=O`, the “activity change, negative = cytotoxic” value was -14.2%.

As for `CCOC(=O)C=Cc1ccc(C(=O)OCC)[nH]1`, the Potency was 7.31 µM (active).

For the molecule `CCc1nn(-c2cc(Oc3cccc4ccccc34)nc(-c3ccccc3)n2)c(N)c1C#N`, the Potency is 5.8 µM (active).

On to `CCOCCn1ccc2c(OCC(=O)NCc3ccc(C)cc3)cccc2c1=O`, for which the “activity change, negative = cytotoxic” value was 7.56%.

For `O=C(Cc1ccc([N+](=O)[O-])cc1)NCCc1ccc2c(c1)OCO2`, the “activity change, negative = cytotoxic” value is -4.66%.

As for `Cc1nc2nc(NCc3cccc(Br)c3)[nH]n2c(=O)c1Cc1ccccc1`, the “activity change, negative = cytotoxic” value is -16.3%.

Regarding `N#Cc1nc(NCc2ccc(Cl)c(Cl)c2)c2ncn(CCCO)c2n1`, the “activity change, negative = cytotoxic” value is 0%.

As to `CC(=O)Nc1cccc(C(=O)OCC(=O)c2ccc3c(c2)OCO3)c1`, the “activity change, negative = cytotoxic” value was 42.1%.

Turning to `CCOc1ccc2nc(N3CCCC(C(=O)Nc4cc(C)ccc4C)C3)sc2c1` (stereo not drawn), the “activity change, negative = cytotoxic” value was -4.09%.

Turning to `Cc1cc(=O)n(CC(=O)Nc2cccc([N+](=O)[O-])c2)c(-n2nc(C)cc2C)n1`, the “activity change, negative = cytotoxic” value was -14.3%.

Turning to `Cc1cccc(NC(=O)Cn2cc(S(=O)(=O)Cc3ccccc3Cl)c3ccccc32)c1`, the “activity change, negative = cytotoxic” value was -25.9%.

With `CCS(=O)(=O)c1ncc(N(Cc2ccc(F)cc2)Cc2ccco2)c(C(=O)Nc2cc(C)ccc2C)n1`, the “activity change, negative = cytotoxic” value was 6.09%.

On to `COc1cc(NC(=O)Cn2nc(-c3ccc(C)c(C)c3)ccc2=O)cc(OC)c1`, for which the “activity change, negative = cytotoxic” value is 5.25%.

`CCCn1nnc2sc3c(c2c1=O)CCC(C)C3` (stereo not drawn): the “activity change, negative = cytotoxic” value is -4.79%.

On to `OCc1cnc(SCc2ccc(F)cc2)n1Cc1ccc(F)cc1`, for which the “activity change, negative = cytotoxic” value was -6.67%.

As for `O=C1/C(=C\c2ccc([N+](=O)[O-])cc2)CS(=O)(=O)C/C1=C/c1ccc([N+](=O)[O-])cc1`, the Potency is 1.46 µM (active).

With `COc1ccc(-c2nn3c(=O)cc(CN4CCN(C(=O)c5ccc(OC)c(OC)c5)CC4)nc3s2)cc1`, the “activity change, negative = cytotoxic” value was -2.16%.

Turning to `CCOc1ccccc1N(CC)C(=O)c1cc2ccc3cccnc3c2[nH]1`, the “activity change, negative = cytotoxic” value is -25%.

For `COc1cccc2c1C(=O)c1c(O)c3c(c(O)c1C2=O)CC(O)(C(C)=NNC(=O)c1ccc(Cl)c(Cl)c1)CC3OC1CC(N)C(O)C(C)O1` (stereo not drawn), the Potency was 2.06 µM (active).

As to `CNc1ccc(-c2nc(-c3ccccc3C)no2)cc1[N+](=O)[O-]`, the “activity change, negative = cytotoxic” value is -1.62%.

Regarding `OC(CBr)CN1CCCCC1` (stereo not drawn), the “activity change, negative = cytotoxic” value is 25.7%.

Turning to `COc1ccc(C2CC(=O)Nc3c2c(=O)nc2c(C)cccn32)cc1OC` (stereo not drawn), the “activity change, negative = cytotoxic” value is -2.5%.

For the molecule `Cc1ccccc1C(=O)Nc1sc2c(c1C(=O)N1CCC(C)CC1)CCCC2`, the “activity change, negative = cytotoxic” value is -11.4%.

`O=C(NCc1ccc(Cl)cc1)c1ccc2c(c1)nnn2C1CCCC1`: the “activity change, negative = cytotoxic” value is -5.59%.

Turning to `COc1cc(CNCCN(C)C)ccc1OCc1c(F)cccc1Cl`, the “activity change, negative = cytotoxic” value was -4.74%.
